Bioassay records deposited in PubChem BioAssay by National Center for Advancing Translational Sciences (NCATS).
A selection: hits, their analogues and other compounds. The true share with any hit is near 7.1%.
MARV entry inh: inhibitors of Marburg virus binding or entry into cells; 6.5% of 18,000 active; Potency, µM (top dose mostly 49.2 µM), for inactives: top-dose activity change, negative = inhibition, most hits filed as inhibitors; Marburg virus pseudotype entry/binding inhibition, cell-based
LASV entry inh: inhibitors of Lassa virus binding or entry into cells. Potency, µM (top dose mostly 49.2 µM), without a hit: top-dose activity change, negative = inhibition, most hits filed as inhibitors. Lassa virus pseudotyped entry inhibition, cell-based qHTS. 4.1% of 18,000 active
Active calls of the source: *; ? = inconclusive; · = no result given; ! = not active in a repeat; [ ] = dose if it differs, or a comment. Calls come from the whole dose curve; tested in HEK293 cells. % is set by controls: 0 for no effect and ±100 for the full control effect; potency is the fitted concentration of half-maximal effect.

SMILES	MARV entry inh	LASV entry inh
CC(C)c1nc(CN(C)C(=O)N[C@H](C(=O)N[C@@H](Cc2ccccc2)C[C@H](O)[C@H](Cc2ccccc2)NC(=O)OCc2cncs2)C(C)C)cs1	?	7.1µM*!
CCOc1ccc(-c2nc3ccc(-c4nc5ccc(N6CCN(C)CC6)cc5[nH]4)cc3[nH]2)cc1	10µM*	?
CCOC(=O)CCN1C(=O)[C@@H]2[C@H]3[C@H](O)[C@H](O)CC(=NNC(=O)OCc4ccccc4)[C@@H]3CC[C@H]2C1=O	29%[8.59 µM]	·
CCCNCC(O)COc1ccccc1C(=O)CCc1ccccc1 (stereo not given)	7.1µM*	?
COc1cccc(/C=C/C(=O)O)c1C(C)C	7%	-1%
COC(=O)[C@@H]1CC[C@H](C)[C@@H](c2ccc(C)cc2)N1C(=O)c1ccc(C=NO[C@@H](C)c2cc(-c3c(C)cc(C)cc3C)no2)cc1	6%[8.59 µM]	10%[8.59 µM]
CCN1C(N(C)CCc2ccc(Br)cc2)=NC(c2ccccc2)C(C(=O)OC)=C1C (stereo not given)	?	0%[8.59 µM]
N[C@H](C(=O)O)c1ccc(O)c(C(=O)O)c1	11%	-3%
CC1(C)CN(C2CCCCC2)C(=O)[C@@H]1CC(=O)Nc1ccc(Br)cc1	9%	-28%
C[C@]12CCC3C(CC[C@]4(O)CC(O)CC[C@@]34C=O)[C@]1(O)CCC2C1=CC(=O)OC1 (stereo not given in full)	10µM*	11µM*
N#Cc1cccc(Nc2nccc(-c3cnn4ncccc34)n2)c1	0.025µM*	·
CC(C)CON=C1C[C@@H](O)[C@@H](O)[C@@H]2[C@H]3C(=O)N(Cc4ccccc4)C(=O)[C@@H]3CC[C@@H]12	1%[8.59 µM]	-10%[8.59 µM]
COC(=O)CC=C[C@@H](C)[C@@H](C=NOCC[C@@H]1C=C[C@H](OC(C)=O)[C@@H](COC(C)=O)O1)NS(=O)(=O)c1ccc(C)cc1	53%[8.59 µM]	-19%[8.59 µM]
CN=C1C=CC(=C(c2ccc(N(C)C)cc2)c2ccc(N(C)C)cc2)C=C1	2.8µM*	3.5µM*
OCCCNCc1cc2ccc(F)cc2nc1N1CCN(c2cccc(Cl)c2)CC1	10µM*	?
CCC[C@H]1CN(Cc2ccccc2)C(=O)[C@H]1CC(=O)NC	20%	14%
COC(=O)N[C@H](CC(C)=O)c1ccc2c(c1)OCO2	-17%[8.59 µM]	-15%[8.59 µM]
c1ccc2c(c1)SCc1c-2[nH]c2ccccc12	11µM*	?
CCN1C(=O)NC(c2cccc(F)c2)C(C(C)=O)=C1C (stereo not given)	?	-12%[8.59 µM]
COC1=C(C(=O)c2ccccc2)C(=O)[C@@]2(CC=C(C)C)C[C@@H]([S+](=O)([O-])c3ccccc3)C(C)(C)[C@@]1(CC=C(C)C)C2=O	-17%[8.59 µM]	·
N#Cc1cccc(OCc2cn(CC(=O)c3ccc(O)cc3)nn2)c1	1%	-15%
c1ccc2sc(C3(NCC4CC4)CCCCC3)cc2c1	14µM*	?
CCN(CC)CCCN=C1NC(c2cccc(C(F)(F)F)c2)C(C(=O)OC)=C(C)N1CC (stereo not given)	-10%[8.59 µM]	-29%[8.59 µM]
COc1ccc(C=CN(CCc2ccc(OC)c(OC)c2)C(=O)c2ccccn2)cc1	-11%[8.59 µM]	-1%[8.59 µM]
N#CC(C#N)=Cc1ccc(O)c(O)c1	7%	-21%
SMILES	MARV entry inh	LASV entry inh
CCn1c(-c2nonc2N)nc2ccc(F)cc21	?	-10%
CC=COC(=O)N[C@@H](c1ccccc1)[C@]1(C(=O)OCC)CCCC1=O	2%[8.59 µM]	9%[8.59 µM]
CCCCCc1cc(O)c2c(c1)OC(C)(C)c1ccc(C)cc1-2	?	32µM*
CCS(=O)(=O)N1CCC[C@H]2CN3CCc4cc(OC)ccc4[C@@H]3C[C@@H]21	3%	-6%
CC(C)C[C@@H](/C=C/S(C)(=O)=O)NC(=O)[C@H](CC(C)C)NC(=O)[C@H](CC(C)C)NC(=O)OCc1ccccc1	?	1.1µM*
COCCCC/C(=N\OCCN)c1ccc(C(F)(F)F)cc1	14µM*	-17%
CC1O[C@@H](O[C@@H]2C(O)C[C@H](O[C@@H]3C(O)C[C@@H](OC4CC[C@@]5(C)C6CC(O)[C@@]7(C)C(C8=CC(=O)OC8)CC[C@@]7(O)C6CC[C@@H]5C4)OC3C)OC2C)CC(O)[C@H]1O (stereo not given in full)	0.56µM*	1µM*
CCN1C(=NCC(C)C)N[C@H](c2ccccc2)[C@H](C(=O)OC)[C@H]1C	8%[8.59 µM]	?
COC(=O)[C@H]1CC=C[C@H]2CCN(Cc3ccc(Cl)c(Cl)c3)C(=O)[C@@H]12	-26%	-22%
CCC(Oc1ccc(Cl)cc1)C(=O)OC1CC2CCC(C1)N2C (stereo not given)	6.3µM*	?
CN(C)c1ccc(-c2nccc(NCc3ccccc3)n2)cc1	?	-18%
C=CC[C@@H]1C=C(C(=O)OC)N(C(=O)C(F)(F)F)[C@@H](c2ccccc2Br)[C@@H]1C	9%[8.59 µM]	3%[8.59 µM]
CC1(C)CN(C2CCCCC2)C(=O)[C@@H]1CC(=O)Nc1ccccc1	-14%	-27%
CCC(C)(C)c1ccc(O)cc1	13%	-2%
Cc1cc2c(c(=O)o1)[C@H]1O[C@](c3ccsc3)(Cc3cc(C#N)ccc31)O2	?	-9%[8.59 µM]
COCCOC(=O)C1=C(C)NC(C)=C(C(=O)OC/C=C/c2ccccc2)C1c1cccc([N+](=O)[O-])c1 (stereo not given)	6.3µM*	13µM*
C[C@]12C[C@@](C)(C=C1C=Cc1ccc(C(F)(F)F)cc1)C(=O)C[C@H]2c1ccc(C(F)(F)F)cc1	48%[8.59 µM]	13%[8.59 µM]
CC(=O)OC[C@H]1O[C@H](CC=NO[C@H](C)c2cn([C@@H]3COC[C@@H]3O)nn2)C=C[C@@H]1OC(C)=O	-12%[8.59 µM]	-3%[8.59 µM]
C=CCCC1(C(=O)c2ccccc2)C(=O)C(CC=C(C)C)=C(OC)C(CC=C(C)C)(CCC=C(C)C)C1=O (stereo not given)	-1%[8.59 µM]	·
COC(=O)[C@@]1(C=C[C@@H](C)[C@H](OC)c2ccccc2Br)[C@@H]2OCCC[C@@H]21	-4%[8.59 µM]	-8%[8.59 µM]
C=C(CO[C@@H]1C=C[C@@H](c2ccccc2)O[C@@H]1CO)c1ccccc1	-2%[8.59 µM]	-24%[8.59 µM]
Cn1cnc2c(F)c(Nc3ccc(Br)cc3Cl)c(C(=O)NOCCO)cc21	8%	9%
C[C@@H]1CC2=CCCC2[C@]2(O1)C(=O)N(Cc1ccc(Br)cc1)c1cccc(Br)c12 (stereo not given in full)	-25%[8.59 µM]	·
CN(C(Cc1ccc(OS(=O)(=O)c2cccc3cnccc23)cc1)C(=O)N1CCN(c2ccccc2)CC1)S(=O)(=O)c1cccc2cnccc12 (stereo not given)	?	10µM*
CC(=O)Nc1c(N)[nH]c(=O)n(C)c1=O	-3%	4%
COc1ccc(NC(=O)c2ccc(-c3ccc(-c4noc(C)n4)cc3C)cc2)cc1N1CCN(C)CC1	6.3µM*	16µM*
COc1cc2ncn(-c3cc(OCc4ccccc4S(C)(=O)=O)c(C#N)s3)c2cc1OC	?	-9%
C=CCNC1=C2C[C@@H](C)C[C@H](OC)[C@H](O)[C@@H](C)/C=C(\C)[C@H](OC(N)=O)[C@@H](OC)/C=C/C=C(\C)C(=O)NC(=CC1=O)C2=O	1.8µM*	2.2µM*
CCCCCCCCCCCCOCCOCCOCCOCCO	-48%	-15%
CN1CCN(C2CN(Cc3ccccc3)S(=O)(=O)C2)CC1 (stereo not given)	21%	13%
